These results are taken from PubChem BioAssay (EPA / NIEHS).

Inconclusive results are not listed. Active and inactive are the calls of the source. Rule for the calls: active = hit-call score of the fitted dose curve at least 0.9, where 1 is the maximum; inconclusive = response in the unintended direction; inactive = score below 0.9.

Experiment [1] deals with rat Peripheral-type Benzodiazepine Receptor (PBR), Tspo (gene 24230) (UniProt P16257). Nature of the experiment: NVS_MP_rPBR: NovaScreen (NVS) Membrane Protein Assay for rat Peripheral-type Benzodiazepine Receptor (PBR) (AID 2283335). The procedure, abridged:
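Single-concentration duplicate screening at 25 uM preceded concentration-series retesting of actives. Binding of a specific radioligand to rat kidney membrane PBR was read by filtration radiodetection after 1 h, with plate-wise positive and negative controls.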

For another experiment, the system named is NCBI gene 100848466. The experiment can be described thus: NVS_NR_bPR: NovaScreen (NVS) Nuclear Receptor Binding Assay for bovine Progextron Receptor (PR) (AID 2283343).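 For AC50: actives lower bound radioligand signal below DMSO meaning displacement of the label.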 The procedure, abridged: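 Steps: bovine uterine membranes were dosed with chemical alongside radioligand, incubated 18 hours, then radiodetected by scintillation counting. Initial testing used 25 uM in duplicate; confirmed actives were rerun as concentration series.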

In experiment [2] the target is human Constitutive Androstane Receptor (CAR), NR1I3 (gene 9970) (UniProt Q14994). Nature of the experiment: NVS_NR_hCAR_Antagonist: NovaScreen (NVS) Nuclear Receptor Binding Assay for human Constitutive Androstane Receptor Antagonism (CAR) (AID 2283344). The procedure, abridged:
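Single 25 uM duplicate primary screen, with concentration-series follow-up on actives. Cell-free binding format run in antagonist mode, TR-FRET signal taken 1 h post-dose; activity is signal loss relative to DMSO.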

Experiment [3] concerns the target human Androgen Receptor (AR), AR (gene 367) (UniProt P10275). Nature of the experiment: NVS_NR_hAR: NovaScreen (NVS) Nuclear Receptor Binding Assay for human Androgen Receptor (AR) (AID 2283332). The gist of the method:
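Actives from a duplicate 25 uM single-point screen went on to concentration series. Read-out after 20 h was scintillation counting of displaced radioligand in LnCAP extract, with DMSO as baseline.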

Experiment [4] has as its target Androgen Receptor/SRC-1 Co-activator, AR (gene 367) (UniProt P10275). The experiment can be described thus: OT_AR_ARSRC1_0960: Odyssey Thera (OT) 16-hour HEK293T Protein-Complementation Assay for Androgen Receptor/SRC-1 Co-activator (AID 2283353).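 Note: actives raise the signal above DMSO so potency reflects increased AR and SRC-1 complex.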 The gist of the method: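 Sixteen-hour cell assay: Venus halves fused to AR and SRC-1 in HEK293T report binding. Images at 488/635 nm give an N/C ratio in the 488 nm channel over ≥400 cells, analysed as signal increase over DMSO.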

Experiment [5] shares this target. The experiment can be described thus: OT_AR_ARSRC1_0480: Odyssey Thera (OT) 8-hour HEK293T Protein-Complementation Assay for Androgen Receptor/SRC-1 Co-activator (AID 2283354).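 Note: hits raise the complementation signal above DMSO so AC50 marks enhancers.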 The procedure, abridged:
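After 8 h dosing, stably expressing HEK293T cells with split-Venus AR/SRC-1 fusions were imaged (488, 635nm). The 488nm N/C ratio per image gave the endpoint, analysed in the positive direction against DMSO.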

Experiment [6] has as its target Bile acid receptor (Homo sapiens) (UniProt Q96RI1). The experiment can be described thus: NVS_NR_hFXR_Agonist: NovaScreen (NVS) Nuclear Receptor Binding Assay for human Farnesoid X Receptor Agonism (FXR) (AID 2283347). The procedure, abridged:
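Agonist-mode FXR assay read by time-resolved FRET 1 h after compound addition, using isolated human receptor protein without cells. Duplicate 25 uM single-point primary screen, concentration series for confirmed actives; DMSO as baseline.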

A short description of experiment [7]: NVS_IC_rCaBTZCHL: NovaScreen (NVS) Ion Channel Assay for Calcium Channel, Type L, Benzothiazepine Site (CaBTZCHL) (AID 2283337). The procedure, abridged:
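Benzothiazepine-site binding was assessed in a tissue-derived, cell-free rat cortical membrane system. After 1.5 h exposure, radioactivity retained on filters was quantified by scintillation; positive and negative controls accompanied every plate.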

In experiment [8] the target is Estrogen receptor (Homo sapiens) (UniProt P03372). Nature of the experiment: NVS_NR_hER: NovaScreen (NVS) Nuclear Receptor Binding Assay for human Estrogen Receptor (ER) (AID 2283348). The procedure, abridged: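 Radiodetection of ligand displacement in a lysate-based, cell-free format using MCF7 extracts, read at 18 hours. Duplicate 25 uM primary testing, then concentration series for actives.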
Estrogen receptor (Homo sapiens), sequence (P03372 whole entry, looked up): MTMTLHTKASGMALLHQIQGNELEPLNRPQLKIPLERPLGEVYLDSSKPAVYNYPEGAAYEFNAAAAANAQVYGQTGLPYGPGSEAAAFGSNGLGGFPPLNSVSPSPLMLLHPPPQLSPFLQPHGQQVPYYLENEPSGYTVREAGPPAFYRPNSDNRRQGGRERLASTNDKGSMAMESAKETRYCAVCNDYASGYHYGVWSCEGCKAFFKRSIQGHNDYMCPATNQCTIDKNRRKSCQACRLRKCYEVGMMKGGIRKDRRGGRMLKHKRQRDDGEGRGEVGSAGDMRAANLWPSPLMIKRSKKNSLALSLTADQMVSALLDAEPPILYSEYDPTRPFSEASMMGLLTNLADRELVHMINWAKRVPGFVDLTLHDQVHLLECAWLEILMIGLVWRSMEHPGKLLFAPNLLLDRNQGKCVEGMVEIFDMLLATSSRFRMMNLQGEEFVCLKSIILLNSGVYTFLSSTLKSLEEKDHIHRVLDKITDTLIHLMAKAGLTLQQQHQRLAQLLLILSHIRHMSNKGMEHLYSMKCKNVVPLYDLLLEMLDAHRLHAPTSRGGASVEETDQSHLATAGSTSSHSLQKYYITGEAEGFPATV

Experiment [9] has the same target. Nature of the experiment: OT_ER_ERaERa_1440: Odyssey Thera (OT) 24-hour HEK293T Protein-Complementation Assay for Estrogen Receptor-alpha/-alpha Homodimer (AID 2283349).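 Note: hits raise fluorescence above DMSO for agonists and antagonists alike.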 The gist of the method: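 Stably transfected HEK293T; ERα LBD homodimer PCA. 24 h dosing, fluorescence intensity read, gain-of-signal vs DMSO.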
The target is the same in experiment [10]. Nature of the experiment: OT_ER_ERaERa_0480: Odyssey Thera (OT) 8-hour HEK293T Protein-Complementation Assay for Estrogen Receptor-alpha/-alpha Homodimer (AID 2283351).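 Note: rise in fluorescence from reassembled reporter fragments on ERα LBD homodimer in nucleus or whole cell.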 The gist of the method:
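Measures ERα LBD (aa 310-547) homodimer complementation in stably transfected HEK293T at 8 h post-dose, with fluorescence intensity quantified on a laser scanning cytometer relative to DMSO controls.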

The target in experiment [11] is Estrogen receptor (Homo sapiens) + Estrogen receptor beta (Homo sapiens) (UniProt P03372+Q92731). Nature of the experiment: OT_ER_ERaERb_0480: Odyssey Thera (OT) 8-hour HEK293T Protein-Complementation Assay for Estrogen Receptor-alpha/-beta Heterodimer (AID 2283352). The gist of the method:
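Compound added to HEK293T cells carrying split-reporter-tagged ER-alpha and ER-beta LBDs, incubated 8 hours, then imaged by laser scanning cytometer. Signal rise in nucleus, or nucleus and cytoplasm, over vehicle was fitted in the positive direction.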

Bile acid receptor (Homo sapiens), sequence (Q96RI1 whole entry, looked up): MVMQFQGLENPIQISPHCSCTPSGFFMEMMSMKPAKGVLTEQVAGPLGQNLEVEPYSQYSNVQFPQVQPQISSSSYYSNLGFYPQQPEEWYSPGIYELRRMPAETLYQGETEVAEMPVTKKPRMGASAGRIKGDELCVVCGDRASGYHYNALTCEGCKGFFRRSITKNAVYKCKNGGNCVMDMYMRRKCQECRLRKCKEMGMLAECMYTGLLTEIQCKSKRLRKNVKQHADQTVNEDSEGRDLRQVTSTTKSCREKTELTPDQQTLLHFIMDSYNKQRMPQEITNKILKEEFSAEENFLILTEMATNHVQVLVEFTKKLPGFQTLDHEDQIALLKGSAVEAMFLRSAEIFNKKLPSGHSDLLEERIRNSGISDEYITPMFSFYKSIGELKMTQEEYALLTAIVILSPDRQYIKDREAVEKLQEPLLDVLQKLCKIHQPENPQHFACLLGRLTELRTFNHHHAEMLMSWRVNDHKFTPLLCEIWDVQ
human Constitutive Androstane Receptor (CAR), NR1I3 (gene 9970), sequence (Q14994 whole entry, looked up): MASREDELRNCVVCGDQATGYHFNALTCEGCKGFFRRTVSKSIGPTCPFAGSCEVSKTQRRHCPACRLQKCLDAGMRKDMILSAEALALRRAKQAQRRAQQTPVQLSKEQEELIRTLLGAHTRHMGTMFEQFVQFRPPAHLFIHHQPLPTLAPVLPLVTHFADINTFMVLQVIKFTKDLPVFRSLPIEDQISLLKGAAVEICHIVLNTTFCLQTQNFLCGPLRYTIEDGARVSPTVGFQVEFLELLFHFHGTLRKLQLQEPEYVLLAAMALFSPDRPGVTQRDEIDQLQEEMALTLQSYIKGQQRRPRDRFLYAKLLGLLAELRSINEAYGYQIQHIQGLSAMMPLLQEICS
Estrogen receptor (Homo sapiens) + Estrogen receptor beta (Homo sapiens), sequence (P03372 whole entry, looked up): as the sequence (P03372 whole entry, looked up) above
Estrogen receptor (Homo sapiens) + Estrogen receptor beta (Homo sapiens), sequence (Q92731 whole entry, looked up): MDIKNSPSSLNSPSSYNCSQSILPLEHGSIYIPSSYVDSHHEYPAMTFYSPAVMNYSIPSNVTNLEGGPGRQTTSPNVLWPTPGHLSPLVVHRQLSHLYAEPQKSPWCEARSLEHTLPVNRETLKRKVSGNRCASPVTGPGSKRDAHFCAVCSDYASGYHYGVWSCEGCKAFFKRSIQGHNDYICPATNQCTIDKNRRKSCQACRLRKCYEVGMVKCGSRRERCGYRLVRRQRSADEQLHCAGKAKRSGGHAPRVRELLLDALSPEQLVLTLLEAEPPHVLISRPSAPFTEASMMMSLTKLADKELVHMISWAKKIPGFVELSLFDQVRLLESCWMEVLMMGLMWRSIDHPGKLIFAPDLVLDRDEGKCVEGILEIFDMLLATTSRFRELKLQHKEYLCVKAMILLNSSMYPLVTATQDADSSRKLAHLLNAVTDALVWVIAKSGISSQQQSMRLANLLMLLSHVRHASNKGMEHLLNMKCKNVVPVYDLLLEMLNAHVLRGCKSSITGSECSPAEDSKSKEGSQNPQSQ
Androgen Receptor/SRC-1 Co-activator, AR (gene 367), sequence (P10275 whole entry, looked up, the tested form may be a part): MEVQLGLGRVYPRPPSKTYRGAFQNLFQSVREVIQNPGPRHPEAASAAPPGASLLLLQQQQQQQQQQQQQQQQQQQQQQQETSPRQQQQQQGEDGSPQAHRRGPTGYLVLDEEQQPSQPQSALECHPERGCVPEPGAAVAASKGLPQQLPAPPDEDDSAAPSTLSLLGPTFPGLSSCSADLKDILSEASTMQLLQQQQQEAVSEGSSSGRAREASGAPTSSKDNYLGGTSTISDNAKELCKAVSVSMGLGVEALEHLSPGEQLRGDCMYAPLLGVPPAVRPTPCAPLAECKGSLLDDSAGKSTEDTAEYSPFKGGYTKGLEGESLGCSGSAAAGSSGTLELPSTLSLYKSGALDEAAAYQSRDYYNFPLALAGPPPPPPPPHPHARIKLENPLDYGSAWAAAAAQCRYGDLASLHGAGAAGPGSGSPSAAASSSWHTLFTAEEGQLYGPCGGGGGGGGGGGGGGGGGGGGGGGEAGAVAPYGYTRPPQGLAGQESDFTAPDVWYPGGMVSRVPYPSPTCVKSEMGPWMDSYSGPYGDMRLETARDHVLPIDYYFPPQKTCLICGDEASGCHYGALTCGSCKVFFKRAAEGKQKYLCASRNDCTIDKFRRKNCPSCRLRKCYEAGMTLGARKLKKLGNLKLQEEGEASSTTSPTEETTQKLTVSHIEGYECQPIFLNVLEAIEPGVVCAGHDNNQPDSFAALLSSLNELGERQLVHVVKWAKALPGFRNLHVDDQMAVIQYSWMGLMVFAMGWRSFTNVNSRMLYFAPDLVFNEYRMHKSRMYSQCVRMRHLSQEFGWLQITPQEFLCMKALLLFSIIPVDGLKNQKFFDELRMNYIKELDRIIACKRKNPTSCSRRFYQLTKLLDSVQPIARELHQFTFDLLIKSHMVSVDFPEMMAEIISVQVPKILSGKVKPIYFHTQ
rat Peripheral-type Benzodiazepine Receptor (PBR), Tspo (gene 24230), sequence (P16257 whole entry, looked up): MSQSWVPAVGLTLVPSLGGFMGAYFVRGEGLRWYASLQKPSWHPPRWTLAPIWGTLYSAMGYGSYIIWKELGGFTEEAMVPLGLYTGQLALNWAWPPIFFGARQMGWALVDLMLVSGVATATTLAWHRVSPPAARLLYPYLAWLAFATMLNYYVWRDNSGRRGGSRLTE
human Androgen Receptor (AR), AR (gene 367), sequence (P10275 whole entry, looked up): as the sequence (P10275 whole entry, looked up, the tested form may be a part) above

In the case of `CNc1cnn(-c2cccc(C(F)(F)F)c2)c(=O)c1Cl`, the AC50 in experiment [1] was 4.99 µM (active). Moreover, the molecule was called inactive (in the experiment on NCBI gene 100848466; in experiment [2]).
Turning to `CCOP(=S)(OCC)Oc1cc(C)nc(C(C)C)n1`, in [1], the AC50 is 1.3 µM (active). Moreover, the molecule was classed as inactive (in the experiment on NCBI gene 100848466; in experiment [2]).
In the case of `CCC(=O)Nc1ccc(Cl)c(Cl)c1`, the AC50 in experiment [3] was 8.41 µM (active); in experiment [1], 9.5 µM (active). The call in [2], in [4] and in [5] was inactive.
Take `CCC(CC)Nc1c([N+](=O)[O-])cc(C)c(C)c1[N+](=O)[O-]`: the outcome in experiment [1] and in experiment [2] was inactive. In addition, the AC50 in the experiment with NCBI gene 100848466 is 40.1 µM (active).
With `CCOP(=S)(OCC)SCCSCC`, the AC50 in experiment [1] was 17.9 µM (active); with NCBI gene 100848466, 25 µM (active). In experiment [2], the molecule was called inactive.
On to `N#CSCSC#N`, for which the outcome in [2] and in [6] was inactive. Also, the values for the AC50 in experiment [4] and in experiment [5] were 15.5 µM (active) and 18.2 µM (active), respectively.
For `CCCCN(CC)c1c([N+](=O)[O-])cc(C(F)(F)F)cc1[N+](=O)[O-]`, the molecule was called inactive in experiment [1] and in [2].
For `CCOP(=O)(NC(C)C)Oc1ccc(SC)c(C)c1` (stereo not given), the AC50 in experiment [2] was 16.8 µM (active). The result in experiment [4] and in [5] was inactive.
In the case of `CSc1nnc(C(C)(C)C)c(=O)n1N`, the result in [7] and in experiment [2] was inactive.
Turning to `CC(C)[C@H](C(=O)O[C@H](C#N)c1cccc(Oc2ccccc2)c1)c1ccc(Cl)cc1`, the molecule was called inactive in the experiment with NCBI gene 100848466.
With `Cc1nn(-c2cc(NS(C)(=O)=O)c(Cl)cc2Cl)c(=O)n1C(F)F`, the molecule was called inactive in experiment [4] and in experiment [5].
On to `O=c1ccc(=O)[nH][nH]1`, for which the molecule was called inactive in experiment [4] and in experiment [5].
As to `CSC1=N[C@@](C)(c2ccccc2)C(=O)N1Nc1ccccc1`, the AC50 in [2] is 3.63 µM (active).
Take `CC(C1CC1)C(O)(Cn1cncn1)c1ccc(Cl)cc1` (stereo not given): in the experiment on NCBI gene 100848466, the molecule was called inactive.
Turning to `COP(=O)(OC)SCn1c(=O)oc2cc(Cl)cnc21`, the result in experiment [8], in experiment [9] and in experiment [5] was inactive. Further, the AC50 in [4] was 57.8 µM (active).
Regarding `CON=C(C(=O)OC)c1ccccc1CON=C(C)c1cccc(C(F)(F)F)c1`, the AC50 in [1] is 0.612 µM (active). Further, in experiment [2], the molecule was classed as inactive.
Turning to `Nc1c(Cl)cc([N+](=O)[O-])cc1Cl`, the molecule was classed as inactive in experiment [6], in experiment [9], in experiment [10], in experiment [11], in experiment [4] and in [5].
`CCCOc1nn(C(=O)NS(=O)(=O)c2ccccc2C(=O)OC)c(=O)n1C`: the outcome in experiment [4] and in experiment [5] was inactive.
Consider `CCOC(=O)COc1cc(-c2nn(C)c(OC(F)F)c2Cl)c(F)cc1Cl`, for which the outcome in experiment [4] and in experiment [5] was inactive.
Consider `CCC(=NOC/C=C/Cl)C1=C(O)CC(C2CCOCC2)CC1=O` (stereo not given), for which the call in experiment [1] and in experiment [2] was inactive.
In the case of `COc1cccc(C(=O)NN(C(=O)c2cc(C)cc(C)c2)C(C)(C)C)c1C`, in [2], the molecule was classed as inactive.
With `CC(COc1ccc(Oc2ccccc2)cc1)Oc1ccccn1` (stereo not given), the call in experiment [1], in experiment [2], in [4] and in experiment [5] was inactive.
For `CCCCOC(=O)c1ccccc1C(=O)O`, the outcome in experiment [6], in experiment [4] and in experiment [5] was inactive.
With `CCOP(=O)(OCC)Oc1cc(C)nc(C(C)C)n1`, the call in the experiment on NCBI gene 100848466 was inactive.
`CCCCOC(=O)[C@@H](C)Oc1ccc(Oc2ccc(C#N)cc2F)cc1`: the molecule was called inactive in [9], in experiment [10] and in [11].
For the molecule `Cc1cc(C2CC2)nc(Nc2ccccc2)n1`, the AC50 is 7.55 µM (active) in experiment [1] and 25 µM (active) in experiment [2]. In addition, the outcome in experiment [9], in [10] and in experiment [11] was inactive.
Take `CC(C)=CC1C(C(=O)OCN2C(=O)C3=C(CCCC3)C2=O)C1(C)C` (stereo not given): the result in experiment [1] was inactive. Moreover, the AC50 was 78.6 µM (active) in experiment [4] and 77.5 µM (active) in [5].
With `CNC(=O)Oc1cccc2c1OC(C)(C)O2`, the molecule was called inactive in experiment [2], in [9] and in experiment [10].
For the molecule `COP(=O)(OC)OC(Br)C(Cl)(Cl)Br` (stereo not given), the molecule was called inactive in [9], in experiment [10] and in [5]. For the same molecule, the AC50 in [4] is 32.5 µM (active).
Consider `CC1=NNC(=O)N(/N=C/c2cccnc2)C1`, for which, in experiment [7], the outcome was inactive.
Regarding `CC1(C(=O)Nc2ccc(O)c(Cl)c2Cl)CCCCC1`, the AC50 in [1] was 0.47 µM (active). Further, in experiment [2], the call was inactive.
Take `C[N+]1(C)CCCCC1`: the call in [1] and in experiment [4] was inactive.
On to `CCc1cccc(CC)c1N(COC)C(=O)CCl`, for which the AC50 is 5.18 µM (active) in experiment [1], 9.33 µM (active) in experiment [2] and 32 µM (active) in experiment [4]. For the same molecule, the call in experiment [9] and in experiment [5] was inactive.
